Measurements published in PubChem BioAssay.
Values joined by “and” are separate entries in the source; they are usually repeats but may differ in a detail not shown here. Identical values can stand only once. Active and inactive are the calls of the source.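 The calls were made as follows, unless noted: active = thallium flux through the channel raised or lowered by more than 3 SD from vehicle-only wells, actives on both sides; inactive = the rest.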

Columns and labels:
[1] = signal quenchers or enhancers, Cy5 substrate/SSB – biochemical, NIH Clinical Collection, E. coli SSB, artefact control for HCV NS3 helicase inhibitor project (AID 743268; call rule not given here); settings: Cy5-oligo bound E. coli SSB, fluorescence interference
[2] = system: Hepatitis C virus NS3 helicase; experiment: blockers of NS3h binding to DNA – biochemical, fluorescence polarization, NIH Clinical Collection, primary screen (AID 743270; call rule not given here); settings: NS3 helicase binding to Cy5-dT15 DNA, stronger effect = higher value, concentration not given here
[3] = target: Single-stranded DNA-binding protein (Escherichia coli (strain K12)) (UniProt P0AGE0); experiment: SSB-ssDNA binding inhibitors – biochemical, fluorescence polarization, NIH Clinical Collection, counter-screen for HCV NS3 helicase inhibitor project (AID 743271; in the data active = inhibition above about 28%); settings: E. coli SSB-DNA binding, stronger effect = higher value, concentration not given here
[4] = compounds distorting NS3 helicase fluorescence signal – biochemical, NIH Clinical Collection, artefact control for HCV NS3 helicase inhibitor project (AID 743272; call rule not given here;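 also: HCV NS3 helicase with a Cy5 labelled single stranded DNA probe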); settings: fluorescence interference counterscreen, HCV NS3 helicase assay; stronger effect = lower value
[5] = modulation of C. elegans fzo-1 (AID 1259413; call rule not given here;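 also: fzo-1 mutant C. elegans worms in liquid wells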); settings: C. elegans fzo-1 modulator screen, mean read-out; stronger effect = higher value
[6] = viability loss with induced miR-34 in A549 – imaging, A549 dox-inducible miR-34, nuclei and caspase counts, primary screen (AID 1347080;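 active = compounds whose cell count with miR-34 switched on is under 0.7 times the count with it off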); settings: A549 miR-34 inducible, Hoechst nuclei count, 48 h
[7] = system: F380Y; experiment: BK channel mutant inhibitors and activators – cell-based, U2OS BacMam, thallium flux, beta subunits, selectivity assay, profiling panel (AID 1259406); settings: U2OS BacMam BK variants, at 30 µM;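 also: initial slope of Thallos dye fluorescence rise after thallium is added; log ratio against the mean of 0.3% DMSO vehicle wells on the same plate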
[8] = system: F380Y/beta1; experiment: as above; settings: U2OS BacMam BK variants, at 30 µM
[9] = system: F380Y/beta2Delta; experiment: as above; settings: U2OS BacMam BK variants, at 30 µM
[10] = system: F380Y/beta4; experiment: as above; settings: U2OS BacMam BK variants, at 30 µM
[11] = target: Calcium-activated potassium channel subunit alpha-1 (Homo sapiens) + Leucine-rich repeat-containing protein 26 (Homo sapiens) (UniProt Q12791+Q2I0M4); experiment: as above; settings: U2OS BacMam BK variants, F380Y/Slo1WT/gamma1, at 30 µM
Calcium-activated potassium channel subunit alpha-1 (Homo sapiens) + Leucine-rich repeat-containing protein 26 (Homo sapiens), sequence (Q2I0M4 whole entry, looked up, one chain of several): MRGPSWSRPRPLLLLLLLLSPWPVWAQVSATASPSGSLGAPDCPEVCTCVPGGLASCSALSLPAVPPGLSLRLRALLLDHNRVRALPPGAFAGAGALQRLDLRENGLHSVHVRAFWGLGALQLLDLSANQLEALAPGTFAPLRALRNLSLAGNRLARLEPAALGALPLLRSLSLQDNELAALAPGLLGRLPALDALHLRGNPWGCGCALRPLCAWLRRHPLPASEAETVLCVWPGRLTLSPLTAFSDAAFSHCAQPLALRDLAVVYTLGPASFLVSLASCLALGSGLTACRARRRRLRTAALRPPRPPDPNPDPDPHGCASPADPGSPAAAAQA

[12] = system: R275C; experiment: as above; settings: U2OS BacMam BK variants, at 30 µM
[13] = system: R275C/beta1; experiment: as above; settings: U2OS BacMam BK variants, at 30 µM
[14] = system: R275C/beta2Delta; experiment: as above; settings: U2OS BacMam BK variants, at 30 µM
[15] = system: R275C/beta4; experiment: as above; settings: U2OS BacMam BK variants, at 30 µM
[16] = system: R275C/Slo1WT/beta2; experiment: as above; settings: U2OS BacMam BK variants, at 30 µM
[17] = P. berghei load reduction in hepatocytes – cell-based, HepG2, luciferase luminescence, HepG2 viability, primary screen (AID 624349; in the data active = parasite load remaining mostly below about 12%, no sharp cut-off; inactive = mostly above about 10%;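 also: 100% = mean of DMSO negative control wells on the same plate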); settings: P. berghei liver stage in HepG2, luciferase luminescence, concentration not given here; parasite load remaining: stronger effect = lower value; viability: measured here: HepG2 viability without parasites
[18] = EMT-state selective cytotoxicity in co-culture – imaging, PC-3E GFP, TEM4-18 mCherry, primary screen (AID 1345086;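 active = compounds killing one labelled cell type while sparing the other, by normalised counts and ratio limits, not self-fluorescent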;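 as to all read-outs here: cells exposed to compound for 72 h before imaging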;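 as to red/green cell ratio (normalised): normalised mesenchymal count divided by normalised epithelial count so high means epithelial killing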); settings: PC-3E GFP / TEM4-18 mCherry co-culture, imaging cell counts, at 1 µM; for red/green cell ratio (normalised): actives lie on both sides, counts scaled to control wells, 1 = unselective
[19] = MELAS cybrid and Rieske KO viability enhancers – cell-based, MELAS cybrids, Rieske KO mouse fibroblasts, CellTiter-Glo, primary screen (AID 1508586;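 active = mean z-score across replicates of 1.96 or higher in either the MELAS or the Rieske mutant cell line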;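 also: z relative to plate mean and SD of compound and empty wells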); settings: low glucose
[20] = drug combination growth inhibition, ovarian cancer – cell-based, oncology-focused library, rucaparib conditional, profiling panel (AID 1508598;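 active = normalized viability below 100% at a tested concentration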); settings: patient-derived ovarian cancer cells, CellTiter-Glo viability, 144 h, stronger effect = lower value
[21] = stronger effect = lower value, cell number ratio, induced over uninduced
[22] = measured here: relative caspase fold change +Dox/-Dox
[23] = measured here: total cells with miR-34 induction, stronger effect = lower value
[24] = measured here: total cells without miR-34 induction
[25] = measured here: epithelial PC-3E GFP cell survival
[26] = measured here: mesenchymal TEM4-18 mCherry cell survival
[27] = MELAS cybrid survival, CellTiter-Glo 48 h, stronger effect = higher value
[28] = Rieske KO mouse fibroblast survival, CellTiter-Glo 72 h

COC(=O)C[C@](O)(CCCC(C)(C)O)C(=O)O[C@@H]1C(OC)=C[C@]23CCCN2CCc2cc4c(cc2[C@H]13)OCO4
1670: cell count [6, 23]
inactive: fluorescence ratio [1] 1 | inhibition [2] -0.22% | inhibition [3] 1.18% | fluorescence ratio [4] 0.99 | mean signal [5] 211 | fold change [6, 21] 1.08 | log fold change Tl+ flux [7] 0.0231 | log fold change Tl+ flux [8] -4.2e-05 | log fold change Tl+ flux [9] -0.00992 | log fold change Tl+ flux [10] 0.013 | log fold change Tl+ flux [11] -0.0674 | log fold change Tl+ flux [12] -0.0969 | log fold change Tl+ flux [13] -0.0403 | log fold change Tl+ flux [14] -0.0559 | log fold change Tl+ flux [15] -0.045 | log fold change Tl+ flux [16] 0.0211
1.16: fold change [6, 22]
1550: cell count [6, 24]

O=C1CN2Cc3c(ccc(Cl)c3Cl)N=C2N1
active: viability ([20]; at 0.000305 µM, OCI-P5x cells, with rucaparib 20 µM, 100% = cells with rucaparib alone) 98.8% | viability ([20]; at 0.000305 µM, OCI-P5x cells, without rucaparib) 72% | viability ([20]; at 0.0195 µM, OCI-P5x cells, with rucaparib 20 µM, 100% = cells with rucaparib alone) 99.6% | viability ([20]; at 0.0781 µM, OCI-P5x cells, with rucaparib 20 µM, 100% = cells with rucaparib alone) 94% | viability ([20]; at 0.313 µM, OCI-P5x cells, with rucaparib 20 µM, 100% = cells with rucaparib alone) 90.5% | viability ([20]; at 0.313 µM, OCI-P5x cells, without rucaparib) 92.4% | viability ([20]; at 1.25 µM, OCI-P5x cells, with rucaparib 20 µM, 100% = cells with rucaparib alone) 88.3% | viability ([20]; at 1.25 µM, OCI-P5x cells, without rucaparib) 92.2% | viability ([20]; at 5 µM, OCI-P5x cells, with rucaparib 20 µM, 100% = cells with rucaparib alone) 83.7% | viability ([20]; at 5 µM, OCI-P5x cells, without rucaparib) 85.5%
99.2% and 69.6% and 96.5%: viability [17]
0.79: normalised cell number [18, 26]
-0.321 and 0.64 and -0.821: z-score [19, 28]
inactive: parasite load remaining [17] 45.6% and 99.2% and 57.7% | fluorescence ratio [1] 1.06 | inhibition [2] -12.3% | inhibition [3] -7.03% | fluorescence ratio [4] 1.02 | mean signal [5] 210 | red/green cell ratio (normalised) [18] 0.92 | z-score [19, 27] -0.241 and 0.475 and -0.0504 | viability ([20]; at 0.000305 µM, OCI-C5x cells, with rucaparib 10 µM, 100% = cells with rucaparib alone) 111% | viability ([20]; at 0.000305 µM, OCI-C5x cells, without rucaparib) 124% | viability ([20]; at 0.00122 µM, OCI-C5x cells, with rucaparib 10 µM, 100% = cells with rucaparib alone) 113% | viability ([20]; at 0.00122 µM, OCI-C5x cells, without rucaparib) 126% | viability ([20]; at 0.00122 µM, OCI-P5x cells, with rucaparib 20 µM, 100% = cells with rucaparib alone) 100% | viability ([20]; at 0.00122 µM, OCI-P5x cells, without rucaparib) 107% | viability ([20]; at 0.00488 µM, OCI-C5x cells, with rucaparib 10 µM, 100% = cells with rucaparib alone) 115% | viability ([20]; at 0.00488 µM, OCI-C5x cells, without rucaparib) 121% | viability ([20]; at 0.00488 µM, OCI-P5x cells, with rucaparib 20 µM, 100% = cells with rucaparib alone) 106% | viability ([20]; at 0.00488 µM, OCI-P5x cells, without rucaparib) 105% | viability ([20]; at 0.0195 µM, OCI-C5x cells, with rucaparib 10 µM, 100% = cells with rucaparib alone) 111% | viability ([20]; at 0.0195 µM, OCI-C5x cells, without rucaparib) 115% | viability ([20]; at 0.0195 µM, OCI-P5x cells, without rucaparib) 103% | viability ([20]; at 0.0781 µM, OCI-C5x cells, with rucaparib 10 µM, 100% = cells with rucaparib alone) 109% | viability ([20]; at 0.0781 µM, OCI-C5x cells, without rucaparib) 107% | viability ([20]; at 0.0781 µM, OCI-P5x cells, without rucaparib) 101% | viability ([20]; at 0.313 µM, OCI-C5x cells, with rucaparib 10 µM, 100% = cells with rucaparib alone) 125% | viability ([20]; at 0.313 µM, OCI-C5x cells, without rucaparib) 118% | viability ([20]; at 1.25 µM, OCI-C5x cells, with rucaparib 10 µM, 100% = cells with rucaparib alone) 123% | viability ([20]; at 1.25 µM, OCI-C5x cells, without rucaparib) 107% | viability ([20]; at 5 µM, OCI-C5x cells, with rucaparib 10 µM, 100% = cells with rucaparib alone) 122% | viability ([20]; at 5 µM, OCI-C5x cells, without rucaparib) 116% | log fold change Tl+ flux [7] -0.00116 | log fold change Tl+ flux [8] 0.0415 | log fold change Tl+ flux [9] 0.0342 | log fold change Tl+ flux [10] 0.00749 | log fold change Tl+ flux [11] -0.00535 | log fold change Tl+ flux [12] -0.0701 | log fold change Tl+ flux [13] -0.00554 | log fold change Tl+ flux [14] -0.00347 | log fold change Tl+ flux [15] -0.00682 | log fold change Tl+ flux [16] -0.00842
0.86: normalised cell number [18, 25]

COc1ccc(C[C@H](C)NC[C@@H](O)c2ccc(O)c(NC=O)c2)cc1
0.716: fold change [6, 22]
77.1%: viability [17]
8440: cell count [6, 24]
inactive: parasite load remaining [17] 66.9% | fluorescence ratio [1] 1.02 | inhibition [2] -9.9% | inhibition [3] -0.1% | fluorescence ratio [4] 0.98 | mean signal [5] 235 | fold change [6, 21] 0.975 | z-score [19, 27] -0.844 | log fold change Tl+ flux [7] -0.0497 | log fold change Tl+ flux [8] -4.2e-05 | log fold change Tl+ flux [9] 0.0145 | log fold change Tl+ flux [10] -0.0214 | log fold change Tl+ flux [11] 0.0199 | log fold change Tl+ flux [12] 0.00389 | log fold change Tl+ flux [13] 0.0191 | log fold change Tl+ flux [14] -0.0506 | log fold change Tl+ flux [15] 0.0483 | log fold change Tl+ flux [16] 0.0259
8230: cell count [6, 23]
-0.643: z-score [19, 28]

CC(C)NCC(O)c1ccc(NS(C)(=O)=O)cc1 (stereo not given)
0.97: normalised cell number [18, 26]
inactive: fluorescence ratio [1] 1.06 | inhibition [2] 1.19% | inhibition [3] -3.95% | fluorescence ratio [4] 0.98 | mean signal [5] 233 | red/green cell ratio (normalised) [18] 0.8 | z-score [19, 27] -0.308 and -0.43 and 0.386 | log fold change Tl+ flux [7] 0.0283 | log fold change Tl+ flux [8] -0.0363 | log fold change Tl+ flux [9] 0.0277 | log fold change Tl+ flux [10] 0.0134 | log fold change Tl+ flux [11] -0.004 | log fold change Tl+ flux [12] -0.065 | log fold change Tl+ flux [13] -0.000905 | log fold change Tl+ flux [14] -0.0581 | log fold change Tl+ flux [15] 0.0206 | log fold change Tl+ flux [16] 0.0082
0.759 and -0.504 and 0.277: z-score [19, 28]
1.21: normalised cell number [18, 25]

C[C@H]1O[C@H](O[C@H]2[C@H](O)[C@@H](O)[C@@H](O[C@H]3[C@H](O)[C@@H](O)C(O)O[C@@H]3CO)O[C@@H]2CO)[C@H](O)[C@@H](O)[C@@H]1N[C@H]1C=C(CO)[C@@H](O)[C@H](O)[C@H]1O (stereo not given in full)
4.27: fold change [6, 22]
12200: cell count [6, 24]
104% and 111%: viability [17]
1.1: normalised cell number [18, 25]
inactive: parasite load remaining [17] 61.3% and 108% | fluorescence ratio [1] 1.08 | inhibition [2] 4.36% | inhibition [3] 0.67% | fluorescence ratio [4] 1.03 | mean signal [5] 228 | red/green cell ratio (normalised) [18] 0.91 | fold change [6, 21] 0.866 | log fold change Tl+ flux [7] -0.0255 | log fold change Tl+ flux [8] 0.0224 | log fold change Tl+ flux [9] 0.0097 | log fold change Tl+ flux [10] 0.039 | log fold change Tl+ flux [11] 0.00221 | log fold change Tl+ flux [12] -0.0575 | log fold change Tl+ flux [13] -0.00956 | log fold change Tl+ flux [14] -0.0417 | log fold change Tl+ flux [15] -0.0364 | log fold change Tl+ flux [16] -0.0206
10500: cell count [6, 23]
1: normalised cell number [18, 26]
